# Experimental data reported in PubChem BioAssay (Tox21).
# A number with no mark means an inactive call. Inconclusive results are not listed. A call without a number means that no potency is given here. Active and inactive are the calls of the source. The call rests on the fitted dose curve; in most records, active means well fitted curve in the direction sought with a large enough effect in the repeat runs; inconclusive means weak or mixed curves; inactive means no such curve, though single readings can be large; an effect the other way counts as inactive or inconclusive.
# What was measured:
# [1] = qHTS RealTime-Glo MT Cell Viability Assay in HEK293 cells - 40 hour (AID 1224874); settings: RealTime-Glo luminescence; max response: hits give low values; further: nearly all actives have a fitted effect of over 50% in size; further: potency means the concentration at half of the fitted maximal effect
# How it was run: (§1)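 Measured as luminescence from the same continuously cultured HEK293 wells at successive time points (0, 8, 16, 24, 32, 40 h) after compound addition. Reagent present from seeding; dosing at 5 h; incubation 37 C.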
# [2] = A CellTox Green Cytotoxicity Assay to monitor cytotoxicity in HEK293 cells - 24 hour (AID 1224875); further: nearly all actives have a fitted effect of over 45% in size; further: potency means the concentration at half of the fitted maximal effect
# How it was run: (§2)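 Homogeneous no-lysis format: HEK293 cell suspension mixed with CellTox Green reagent, seeded, incubated 5 h at 37 C/5% CO2, then dosed by pintool with compound in DMSO.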
# [3] = qHTS RealTime-Glo MT Cell Viability Assay in HepG2 cells - 32 hour (AID 1224877); further: nearly all actives have a fitted effect of over 55% in size; further: potency means the concentration at half of the fitted maximal effect
# How it was run: (§3)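 Luminescence read-out: viable HepG2 cells reduce a prosubstrate to a NanoLuc substrate, giving a signal proportional to live cell number. Reads taken at 0, 8, 16, 24, 32 and 40 h of compound exposure at 37 C.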
# [4] = A CellTox Green Cytotoxicity Assay to monitor cytotoxicity in HepG2 cells - 24 hour (AID 1224878); further: nearly all actives have a fitted effect of over 45% in size; further: potency means the concentration at half of the fitted maximal effect
# How it was run: (§4)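 Fluorescent DNA-binding dye, 600 HepG2 cells/well, 5 h preincubation then compound in DMSO; same plates read at 0–40 h, 37 C.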
# [5] = A CellTox Green Cytotoxicity Assay to monitor cytotoxicity in HepG2 cells - 40 hour (AID 1224879); further: nearly all actives have a fitted effect of over 40% in size; further: potency means the concentration at half of the fitted maximal effect
# How it was run: as §4
# [6] = qHTS RealTime-Glo MT Cell Viability Assay in HEK293 cells - 0 hour (AID 1224880); further: top concentration of the series differs between compounds; nearly all actives have a fitted effect of over 45% in size
# How it was run: as §1
# [7] = A CellTox Green Cytotoxicity Assay to monitor cytotoxicity in HepG2 cells - 0 hour (AID 1224882); further: nearly all actives have a fitted effect of over 35% in size
# How it was run: as §4
# [8] = A CellTox Green Cytotoxicity Assay to monitor cytotoxicity in HEK293 cells - 8 hour (AID 1224884); further: nearly all actives have a fitted effect of over 35% in size
# How it was run: as §2
# [9] = qHTS RealTime-Glo MT Cell Viability Assay in HepG2 cells - 16 hour (AID 1224885); further: nearly all actives have a fitted effect of over 50% in size; further: potency means the concentration at half of the fitted maximal effect
# How it was run: as §3
# [10] = qHTS RealTime-Glo MT Cell Viability Assay in HEK293 cells - 24 hour (AID 1224886); further: nearly all actives have a fitted effect of over 50% in size; further: potency means the concentration at half of the fitted maximal effect
# How it was run: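 Nonlytic real-time viability readout: viable cells convert prosubstrate to NanoLuc substrate, giving luminescence proportional to live cell number. HEK293, 600 cells/well, compound added after 5 h, continuous culture at 37 C.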
# [11] = qHTS RealTime-Glo MT Cell Viability Assay in HEK293 cells - 8 hour (AID 1224887); further: nearly all actives have a fitted effect of over 50% in size; further: potency means the concentration at half of the fitted maximal effect
# How it was run: as §1
# [12] = A CellTox Green Cytotoxicity Assay to monitor cytotoxicity in HEK293 cells - 16 hour (AID 1224888); further: nearly all actives have a fitted effect of over 35% in size
# How it was run: as §2
# [13] = qHTS RealTime-Glo MT Cell Viability Assay in HepG2 cells - 0 hour (AID 1224889); further: nearly all actives have a fitted effect of over 50% in size
# How it was run: as §3
# [14] = A CellTox Green Cytotoxicity Assay to monitor cytotoxicity in HepG2 cells - 8 hour (AID 1224890); further: nearly all actives have a fitted effect of over 45% in size; further: potency means the concentration at half of the fitted maximal effect
# How it was run: as §4
# [15] = qHTS assay to identify small molecule antagonists of the estrogen receptor alpha (ER-alpha) signaling pathway using the BG1 cell line in the presence of 0.1 nM 17-beta-estradiol - cell viability counter screen (AID 1259241); further: nearly all actives have a fitted effect of over 40% in size; further: potency means the concentration at half of the fitted maximal effect
# How it was run: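 Following 5 days in phenol red-free medium with charcoal-stripped serum, VM7Luc4E2 cells received test compounds alongside 0.1 nM 17beta-estradiol (final) at 37C for 22 hr. Live cells were then quantified via protease-substrate fluorescence.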
# [16] = qHTS assay to identify small molecule antagonists of the androgen receptor (AR) signaling pathway using the MDA cell line in the presence of 0.5 nM R1881 - cell viability counter screen (AID 1259242); further: nearly all actives have a fitted effect of over 45% in size; further: potency means the concentration at half of the fitted maximal effect
# How it was run: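 Human breast carcinoma MDA-kb2 cells, cultured without CO2, receive compounds alongside 0.5 nM (final) R1881 agonist. After 16 hr at 37C, viability is taken as live-cell protease signal.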
# [17] = target: Androgen receptor (Homo sapiens) (UniProt P10275); experiment: qHTS assay to identify small molecule antagonists of the androgen receptor (AR) signaling pathway using the MDA cell line in the presence of 0.5 nM R1881 (AID 1259243); further: nearly all actives have a fitted effect of over 50% in size; further: potency means the concentration at half of the fitted maximal effect
# How it was run: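 Cells: MDA-kb2 (MMTV-luc). Stimulus: 0.5 nM R1881. Time: 16 hr, 37C, no CO2. Detection: ONE-Glo luminescence after 30 min at RT.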
# [18] = A CellTox Green Cytotoxicity Assay to monitor cytotoxicity in HEK293 cells - 32 hour (AID 1224881); further: nearly all actives have a fitted effect of over 40% in size; further: potency means the concentration at half of the fitted maximal effect
# How it was run: as §2
# [19] = A CellTox Green Cytotoxicity Assay to monitor cytotoxicity in HepG2 cells - 16 hour (AID 1224876); further: nearly all actives have a fitted effect of over 45% in size; further: potency means the concentration at half of the fitted maximal effect
# How it was run: as §4
# [20] = A CellTox Green Cytotoxicity Assay to monitor cytotoxicity in HepG2 cells - 32 hour (AID 1224883); further: nearly all actives have a fitted effect of over 50% in size; further: potency means the concentration at half of the fitted maximal effect
# How it was run: as §4
# Androgen receptor (Homo sapiens), sequence (P10275 whole entry, looked up): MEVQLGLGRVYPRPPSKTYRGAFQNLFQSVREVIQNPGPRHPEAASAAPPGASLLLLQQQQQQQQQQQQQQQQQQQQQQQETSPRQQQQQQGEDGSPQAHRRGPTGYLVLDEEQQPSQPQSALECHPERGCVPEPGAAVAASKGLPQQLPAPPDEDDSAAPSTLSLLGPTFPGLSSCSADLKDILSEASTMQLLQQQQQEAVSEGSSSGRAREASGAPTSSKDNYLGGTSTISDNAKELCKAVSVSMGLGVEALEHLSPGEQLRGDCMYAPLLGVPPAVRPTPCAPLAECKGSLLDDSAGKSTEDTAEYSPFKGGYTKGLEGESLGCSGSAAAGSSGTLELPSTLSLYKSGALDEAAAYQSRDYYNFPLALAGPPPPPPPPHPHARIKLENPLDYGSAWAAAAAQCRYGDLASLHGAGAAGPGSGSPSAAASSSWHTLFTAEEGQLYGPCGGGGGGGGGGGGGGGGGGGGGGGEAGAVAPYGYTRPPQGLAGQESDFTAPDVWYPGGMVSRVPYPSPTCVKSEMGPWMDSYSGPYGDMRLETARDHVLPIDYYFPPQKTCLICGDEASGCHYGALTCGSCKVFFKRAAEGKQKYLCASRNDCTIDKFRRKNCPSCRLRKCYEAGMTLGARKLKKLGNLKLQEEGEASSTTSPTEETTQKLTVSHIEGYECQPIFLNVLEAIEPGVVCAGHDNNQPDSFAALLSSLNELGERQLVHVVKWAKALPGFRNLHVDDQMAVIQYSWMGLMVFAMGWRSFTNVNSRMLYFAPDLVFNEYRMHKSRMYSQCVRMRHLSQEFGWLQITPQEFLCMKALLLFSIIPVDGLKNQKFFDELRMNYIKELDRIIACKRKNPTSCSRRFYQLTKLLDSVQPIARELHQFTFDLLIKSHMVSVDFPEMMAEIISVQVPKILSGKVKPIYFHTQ
structure (smiles),measurement,setting,value
CCOC(=O)[C@H](O)[C@@H](O)C(=O)OCC,max response,[1],5.68%
same,Potency,[2],inactive
same,Potency,[3],inactive
same,Potency,[4],inactive
same,Potency,[5],inactive
same,Potency,[6],inactive
same,Potency,[7],inactive
same,Potency,[8],inactive
same,Potency,[9],inactive
same,Potency,[10],inactive
same,Potency,[11],inactive
same,Potency,[12],inactive
same,Potency,[13],inactive
same,Potency,[14],inactive
same,Potency,[15],inactive
same,Potency,[16],inactive
same,Potency,[17],inactive
CCOc1ccc([N+](=O)[O-])cc1,Potency,[1],49.7 µM (active)
same,Potency,[2],44.3 µM (active)
same,Potency,[3],inactive
same,Potency,[6],inactive
same,Potency,[18],44.3 µM (active)
same,Potency,[7],inactive
same,Potency,[9],inactive
same,Potency,[13],inactive
same,Potency,[14],inactive
same,Potency,[15],inactive
same,Potency,[16],inactive
CC(C)=CCC[C@H](C)CC=O,max response,[1],11.6%
same,Potency,[19],inactive
same,Potency,[3],inactive
same,Potency,[4],inactive
same,Potency,[5],inactive
same,Potency,[6],inactive
same,Potency,[7],inactive
same,Potency,[20],inactive
same,Potency,[8],inactive
same,Potency,[9],inactive
same,Potency,[10],inactive
same,Potency,[11],inactive
same,Potency,[13],inactive
same,Potency,[15],inactive
same,Potency,[16],inactive
O=S(=O)(c1ccc(OCc2ccccc2)cc1)c1ccccc1O,Potency,[1],19.5 µM (active)
same,Potency,[2],inactive
same,Potency,[3],inactive
same,Potency,[6],inactive
same,Potency,[18],inactive
same,Potency,[7],inactive
same,Potency,[8],inactive
same,Potency,[9],inactive
same,Potency,[12],inactive
same,Potency,[13],inactive
same,Potency,[14],inactive
same,Potency,[15],inactive
same,Potency,[16],inactive
CCCCCCCC/C=C\CCCCCCCC(=O)N(CCO)CCO,Potency,[1],43.5 µM (active)
same,Potency,[19],inactive
same,Potency,[3],inactive
same,Potency,[6],inactive
same,Potency,[7],inactive
same,Potency,[8],inactive
same,Potency,[9],inactive
same,Potency,[10],43.5 µM (active)
same,Potency,[11],43.5 µM (active)
same,Potency,[13],inactive
same,Potency,[14],inactive
same,Potency,[15],inactive
same,Potency,[16],inactive
Cc1ccc(Cl)c(N)c1Cl,max response,[1],-1.11%
same,Potency,[19],inactive
same,Potency,[6],inactive
same,Potency,[7],inactive
same,Potency,[8],inactive
same,Potency,[9],inactive
same,Potency,[10],inactive
same,Potency,[11],inactive
same,Potency,[12],inactive
same,Potency,[13],inactive
same,Potency,[14],inactive
same,Potency,[15],inactive
same,Potency,[16],inactive
O=C(c1ccccc1)c1ccc(Cl)cc1,max response,[1],0.405%
same,Potency,[2],inactive
same,Potency,[3],inactive
same,Potency,[4],inactive
same,Potency,[5],inactive
same,Potency,[6],inactive
same,Potency,[18],inactive
same,Potency,[7],inactive
same,Potency,[8],inactive
same,Potency,[9],inactive
same,Potency,[10],inactive
same,Potency,[11],inactive
same,Potency,[12],inactive
same,Potency,[13],inactive
same,Potency,[14],inactive
same,Potency,[15],inactive
same,Potency,[16],inactive
O=[N+]([O-])c1ccc(CO)cc1,max response,[1],7.7%
same,Potency,[2],inactive
same,Potency,[3],inactive
same,Potency,[4],inactive
same,Potency,[5],inactive
same,Potency,[6],inactive
same,Potency,[18],inactive
same,Potency,[7],inactive
same,Potency,[8],inactive
same,Potency,[9],inactive
same,Potency,[10],inactive
same,Potency,[11],inactive
same,Potency,[12],inactive
same,Potency,[13],inactive
same,Potency,[15],inactive
same,Potency,[16],inactive
same,Potency,[17],inactive
O=C1C=CC(=O)N1c1cccc(N2C(=O)C=CC2=O)c1,Potency,[1],9.77 µM (active)
same,Potency,[19],13.8 µM (active)
same,Potency,[3],15.5 µM (active)
same,Potency,[4],12.3 µM (active)
same,Potency,[5],12.3 µM (active)
same,Potency,[6],inactive
same,Potency,[7],inactive
same,Potency,[20],11 µM (active)
same,Potency,[8],inactive
same,Potency,[9],15.5 µM (active)
same,Potency,[10],11 µM (active)
same,Potency,[11],19.5 µM (active)
same,Potency,[13],inactive
same,Potency,[14],17.4 µM (active)
same,Potency,[15],68.6 µM (active)
same,Potency,[16],61.1 µM (active)
same,Potency,[17],61.1 µM (active)
